According to PubChem BioAssay AID1851 (National Center for Advancing Translational Sciences (NCATS), 2009):
The whole screen tested about 16,000 compounds, of which about 4,000 (25%) were called active. Roughly 26% stayed inconclusive and do not appear here. Only a sample is shown. Unmarked numbers belong to inactive results. Calls come from the whole dose curve; as a rule, active = well fitted curve in the direction sought with a large enough effect; inconclusive = small, poorly fitted or top-dose-only effect, or effect the other way; inactive = no such curve, though single readings can be large or run the other way.

Biological target: Cytochrome P450 2C9 (Homo sapiens) (UniProt P11712)
Sequence (P11712 whole entry, looked up): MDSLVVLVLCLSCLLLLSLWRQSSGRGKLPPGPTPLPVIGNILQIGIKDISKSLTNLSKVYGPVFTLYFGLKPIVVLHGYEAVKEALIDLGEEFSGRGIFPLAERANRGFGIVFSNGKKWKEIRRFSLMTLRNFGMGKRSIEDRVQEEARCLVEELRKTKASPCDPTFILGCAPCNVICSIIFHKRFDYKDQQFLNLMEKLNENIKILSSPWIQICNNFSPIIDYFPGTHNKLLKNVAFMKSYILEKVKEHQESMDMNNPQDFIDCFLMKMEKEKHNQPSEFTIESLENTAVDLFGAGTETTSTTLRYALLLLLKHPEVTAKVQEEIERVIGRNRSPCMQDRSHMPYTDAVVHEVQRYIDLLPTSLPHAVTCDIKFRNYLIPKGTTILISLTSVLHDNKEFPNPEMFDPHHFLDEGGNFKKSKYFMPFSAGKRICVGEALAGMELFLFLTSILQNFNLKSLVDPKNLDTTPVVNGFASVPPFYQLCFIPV
Experiment: Cytochrome panel assay with activity outcomes
Conditions: recombinant CYP, pro-luciferin dealkylation, luminescence, p450-cyp2c9; series mostly up to 57.1 µM; activity, negative = inhibition: at the top concentration
% is set by controls: 0 for no effect and ±100 for the full control effect.

Q: With `CC(=O)c1ccc(OC(=O)C2c3ccccc3Oc3ccccc32)cc1` as the compound, how does the AC50 read?
A: Its AC50 is 28.2 µM (active).

Q: `CCCCCSc1nncc(=O)[nH]1` was tested. Which AC50 did it give?
A: Its AC50 is 4.47 µM (active).

Q: With `Cn1c(=O)c2c(nc(N3CCN(c4ccccn4)CC3)n2Cc2ccc(Cl)cc2Cl)n(C)c1=O` as the compound, how does the “activity, negative = inhibition” value read?
A: The value was -25.2%.

Q: Which activity, negative = inhibition does the source give for `Cn1c(=O)n2n(c1=O)[C@H]1[C@H](O)[C@H]3O[C@H]3C(=O)[C@H]1CC2` here?
A: Its activity, negative = inhibition is 7.6% [at 11.4 µM].

Q: Which “activity, negative = inhibition” value does the source give for `COc1ccc(Oc2ncc3nc(-c4cccs4)c(=O)n(-c4ccccc4)c3n2)cc1` here?
A: Its value is -29.6%.

Q: Which AC50 does the source give for `CCCC[C@@H]1C[C@H]1C(NC(=O)c1ccco1)c1ccccc1` (stereo partly drawn) here?
A: The AC50 was 15.8 µM (active).

Q: How did the activity, negative = inhibition turn out when `CCn1c(CCCc2nc3c([nH]2)c(=O)n(C)c(=O)n3C)nc2c1c(=O)n(C)c(=O)n2C` was run?
A: Its activity, negative = inhibition is 6.37% [at 11.4 µM].

Q: For `Cc1noc(C)c1-c1nccc(N2CCOCC2)n1`, which activity, negative = inhibition is on record?
A: The activity, negative = inhibition was 7.39% [at 2.29 µM].

Q: `Cc1ccc(C(=O)C(OC(=O)CNS(=O)(=O)c2ccccc2)c2ccccc2)cc1` (stereo not drawn) was tested. Which AC50 did it give?
A: Its AC50 is 7.08 µM (active).

Q: How did the “activity, negative = inhibition” value turn out when `Cc1ccccc1C(=O)Nc1ccc(C(=O)NNC(=O)CCCOc2ccc(Cl)cc2Cl)cc1` was run?
A: Its value is -26.9%.

Q: With `COc1ccccc1CCn1c(=O)c(CCc2ccccc2)nc2cncnc21` as the compound, how does the AC50 read?
A: The AC50 was 7.94 µM (active).

Q: `NCCCc1c(-c2ccccc2)nc(N)[nH]c1=O` was tested. Which activity, negative = inhibition did it give?
A: Its activity, negative = inhibition is -12.1% [at 11.4 µM].

Q: Which “activity, negative = inhibition” value does the source give for `Clc1cccc(Cl)c1CSc1nnc(/C=C/c2ccccc2)o1` here?
A: The value was -33%.

Q: `OC(CN1CCCCC1)CN1CCCCC1` was tested. Which “activity, negative = inhibition” value did it give?
A: The value was 19.5%.

Q: How did the AC50 turn out when `COc1ccccc1C(=O)N1CCN(c2ccccn2)CC1` was run?
A: Its AC50 is 14.1 µM (active).

Q: Which activity, negative = inhibition does the source give for `O=C(SCc1cccc2ccccc12)c1ccc(Cl)cc1` here?
A: The activity, negative = inhibition was -1.66% [at 11.4 µM].

Q: How did the activity, negative = inhibition turn out when `N/N=C1/c2ccccc2N[C@H]1OC(=O)Nc1cccc(Cl)c1` was run?
A: Its activity, negative = inhibition is -11.6% [at 11.4 µM].

Q: `Cc1occc1C(=O)NNC(=O)Cc1ccccc1` was tested. Which “activity, negative = inhibition” value did it give?
A: Its value is -8.8%.

Q: Which activity, negative = inhibition does the source give for `CC(C)=CCC/C(C)=C/CO/N=C1/C[C@@H](O)[C@@H](O)[C@@H]2[C@@H]3C(=O)N(Cc4ccccc4)C(=O)[C@H]3CC[C@H]12` here?
A: Its activity, negative = inhibition is -1.37% [at 11.4 µM].

Q: `Nc1nc(-c2cc(-c3cccc4ccccc34)nc(N)n2)cc(-c2cccc3ccccc23)n1` was tested. Which activity, negative = inhibition did it give?
A: Its activity, negative = inhibition is 10.6% [at 11.4 µM].

Q: For `CC(=O)NCCNc1nc(-c2ccccc2Cl)nc2ccccc12`, which activity, negative = inhibition is on record?
A: The activity, negative = inhibition was 15.4% [at 2.29 µM].

Q: `O=C1[C@@H]2C=CC=CC2=NC(=S)N1CCN1CCC(=C(c2ccc(F)cc2)c2ccc(F)cc2)CC1` was tested. Which AC50 did it give?
A: The AC50 was 31.6 µM (active).

Q: For `CO[C@H]1COC(=O)[C@@H](CCSC)NC(=O)C/C=C\[C@@H](C)[C@H](OC)COC(=O)[C@@H](OCc2ccccc2)/C=C\[C@@H]1C`, which activity, negative = inhibition is on record?
A: The activity, negative = inhibition was 19.4% [at 11.4 µM].

Q: `CC1(C)SC(=S)N(NC(=O)Nc2ccccc2)C1N(O)C(=O)Nc1ccccc1` (stereo not drawn) was tested. Which AC50 did it give?
A: The AC50 was 10 µM (active).

Q: How did the “activity, negative = inhibition” value turn out when `COc1ccc2cc3cc(C(=O)NCCCN4CCOCC4)oc3nc2c1` was run?
A: Its value is -4.23%.

Q: With `CC(=O)Nc1c(C)nn(-c2ccc(C)c(C)c2)c1C` as the compound, how does the “activity, negative = inhibition” value read?
A: The value was -8.65%.

Q: With `COc1ccccc1CNc1ncnc2ccc(-c3ccoc3)cc12` as the compound, how does the activity, negative = inhibition read?
A: The activity, negative = inhibition was -19.5% [at 2.29 µM].

Q: For `CN(CC(=O)Nc1ccc(F)c(F)c1)S(=O)(=O)c1cccc2nsnc12`, which AC50 is on record?
A: Its AC50 is 0.355 µM (active).

Q: `CCC(=O)Nc1ccc(/C(C)=N\NS(=O)(=O)c2ccc(C)cc2)cc1` was tested. Which AC50 did it give?
A: The AC50 was 2.24 µM (active).

Q: Which “activity, negative = inhibition” value does the source give for `COc1ccc(Cl)cc1N=Nc1ncc[nH]1` here?
A: Its value is 19.7%.

Q: Which AC50 does the source give for `COc1ccc(O[C@H]2C=C[C@@H](c3ccccc3)O[C@H]2COC(=O)N2CCCCC2)cc1` here?
A: Its AC50 is 2.51 µM (active).

Q: `CSc1nsc(/C=C/Nc2ccc(Cl)cc2)c1C#N` was tested. Which AC50 did it give?
A: The AC50 was 2.24 µM (active).

Q: For `O=C(c1cnccn1)N1CCC[C@@]2(CCN(c3ncccn3)C2)C1`, which “activity, negative = inhibition” value is on record?
A: Its value is 14.7%.

Q: For `CC1CC(C)CN(C(=O)CSc2nnc(CSc3ncccn3)n2C)C1` (stereo not drawn), which “activity, negative = inhibition” value is on record?
A: Its value is -14.4%.

Q: With `CC(Sc1nnc(Cc2cccs2)n1C1CCCCC1)C(N)=O` (stereo not drawn) as the compound, how does the “activity, negative = inhibition” value read?
A: Its value is -26.6%.

Q: For `Cc1ccc(S(=O)(=O)NCCSc2nnnn2C)cc1`, which “activity, negative = inhibition” value is on record?
A: Its value is -21.7%.

Q: Which AC50 does the source give for `Cc1cccc2nc(C(F)(F)F)nc(=O)n12` here?
A: Its AC50 is “inactive”.

Q: How did the “activity, negative = inhibition” value turn out when `O=C(Nc1ccccc1)N1CCC2(CC1)CCN(C(=O)c1ccco1)CC2` was run?
A: The value was -7.61%.

Q: How did the activity, negative = inhibition turn out when `Cc1cc(Cl)ccc1OCC(=O)Nc1nc(N)nc(N)n1` was run?
A: The activity, negative = inhibition was 23.6% [at 11.4 µM].

Q: `CCOC(=O)CNS(=O)(=O)c1cc(-c2nn(C)c(=O)c3ccccc23)ccc1C` was tested. Which AC50 did it give?
A: Its AC50 is 0.316 µM (active).

Q: How did the “activity, negative = inhibition” value turn out when `COc1ccc(-c2nc3cnc(N(C)C)nc3n(CCc3ccccc3)c2=O)cc1` was run?
A: Its value is -20.6%.

Q: `C=CCNCCOCCOc1ccc(C)cc1[N+](=O)[O-]` was tested. Which “activity, negative = inhibition” value did it give?
A: The value was -25.4%.

Q: Which activity, negative = inhibition does the source give for `O=C(O)CCC(O)=C1S(=O)(=O)OCCOS1(=O)=O` here?
A: The activity, negative = inhibition was 8.09% [at 11.4 µM].
